# Only some compounds are listed: those with a hit (about 7.3% of all), similar ones and a draw of the others.
# FLuc modulator: counter-screen for miR-21 project: firefly luciferase inhibitors or activators. P08659. 360,000 tested, 6.9% active. Potency, µM (highest dose often 57.5 µM), without a hit: top-dose activity change, negative = inhibition, most hits filed as inhibitors. AID 588342. purified FLuc, Km substrates, luminescence inhibition;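 further: plate controls were vehicle for no effect and reference inhibitor for full effect; nearly all actives have a fitted effect of over 55% in size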
# Target sequence (P08659 whole entry, looked up): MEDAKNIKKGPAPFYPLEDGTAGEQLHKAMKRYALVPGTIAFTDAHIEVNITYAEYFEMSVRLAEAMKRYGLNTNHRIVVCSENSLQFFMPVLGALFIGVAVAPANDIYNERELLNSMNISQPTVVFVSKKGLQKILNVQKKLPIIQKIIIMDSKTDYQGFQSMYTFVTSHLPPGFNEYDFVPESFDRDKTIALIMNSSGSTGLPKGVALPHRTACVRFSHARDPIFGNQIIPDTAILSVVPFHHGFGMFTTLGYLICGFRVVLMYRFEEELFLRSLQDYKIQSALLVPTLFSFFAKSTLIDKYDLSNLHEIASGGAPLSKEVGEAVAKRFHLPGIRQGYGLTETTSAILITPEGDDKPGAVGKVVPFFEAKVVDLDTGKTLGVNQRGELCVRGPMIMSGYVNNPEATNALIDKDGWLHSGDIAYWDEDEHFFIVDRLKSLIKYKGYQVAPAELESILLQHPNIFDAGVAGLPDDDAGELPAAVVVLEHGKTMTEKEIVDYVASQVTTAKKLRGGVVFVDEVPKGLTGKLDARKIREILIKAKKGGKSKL
#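 Biochemical qHTS of compounds, final roughly 60 µM downward over six points, against 10 nM purified firefly luciferase using Km concentrations of substrates (10 uM D-luciferin, 10 uM ATP) in Tris acetate pH 7.5 buffer; luminescence output.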
# Rab9 prom act: activates the Rab9 promoter | Huh7 Rab9 promoter-luciferase reporter, luminescence, 24 h | Potency, µM (series often up to 9.22 µM), without a hit: at the highest dose activation, negative = inhibition, actives largely listed as activators | 320,000 tested, 2.8% active; further: % of control where 0% means no effect; nearly all actives have a fitted effect of over 60% in size
#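 Promoter activation is measured as luciferase luminescence in Huh7 cells stably transfected with a Rab9 promoter–luciferase construct, following 24 h compound exposure at 37 °C and 10 min reagent incubation at ambient temperature.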
# SMN2 splice up: enhancers of SMN2 splice variant expression | HEK293 SMN2-luciferase splicing reporter, luminescence, 30-36 h | Potency, µM (series often up to 46.1 µM), without a hit: at the top dose activity change, positive = activation, usual class: activators | 210,000 tested, 2.8% active; further: % of control where 0% means no effect; nearly all actives have a fitted effect of over 55% in size
#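 HEK293 cells carry an SMN2 […]–luciferase reporter in which exon 7 inclusion puts luciferase in frame. Cells were plated 10-12 h before compound addition, then incubated 30-36 h at 37C. ONE-Glo luminescence was read; sodium butyrate at 4.5 mM final served as control.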
# KinaseGlo FLuc: Kinase-Glo luciferase inhibition (counter-screen). Q27757. 200,000 tested, 0.28% active. Kinase-Glo luciferase, ATP luminescence, 8 min. Potency, µM (titrated, usually from 38.3 µM), for the others: top-dose activity change, negative = inhibition, most hits filed as inhibitors. AID 1379; further: on the % scale 0 is the no-effect control and ±100 the full control effect; nearly all actives have a fitted effect of over 60% in size
#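 Kinase-Glo luciferase light output from ATP and luciferin was measured with 10 uM ATP, within the enzyme's linear range. Buffer: 50 mM imidazole pH 7.2, 50 mM KCl, 7 mM MgCl2, 0.01% Tween 20, 0.05% BSA; luminescence read after 8 min at ambient temperature.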
# ELG1 genotoxic: inducers of genotoxicity in HEK293T ELG1-luciferase cells; 330,000 tested, 1.3% active; HEK293T ELG1-luciferase reporter, luminescence, 16 h; Potency, µM (top dose mostly 46 µM), for the others: top-dose activity change, positive = activation, actives largely listed as activators; further: % of control where 0% means no effect; nearly all actives have a fitted effect of over 60% in size
#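 Step 1: seed 2,000 HEK293T ELG1-luciferase cells per well. Step 2: add compound or DMSO, incubate 16 hr at 37 °C. Step 3: ONE-Glo, 30 min at room temperature, read luminescence.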
# NPC1 prom act: activates the NPC1 promoter; AID 485313; Potency, µM (series often up to 9.22 µM), without a hit: at the top dose activation, usual class: activators; 320,000 tested, 2.4% active; Huh7 NPC1 promoter luciferase reporter, 24 h; further: % of control where 0% means no effect; nearly all actives have a fitted effect of over 60% in size
#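 Readout is luciferase luminescence, reflecting NPC1 promoter activation in stably transfected Huh7 cells after 24 h compound exposure at 37 °C in reduced-serum medium with 10% FBS.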
# The depositor's hits bear a star; ? = inconclusive; . = no result shown; [ ] = another dose, or the depositor's remark. The call rests on the fitted dose curve; in most records, active means well fitted curve in the direction sought with a large enough effect; inconclusive means small, poorly fitted or top-dose-only effect, or another doubt; inactive means no such curve, though single readings can be large; an effect the other way counts as inactive or inconclusive. Potency means the concentration at half of the fitted maximal effect.
SMILES,FLuc modulator,Rab9 prom act,SMN2 splice up,KinaseGlo FLuc,ELG1 genotoxic,NPC1 prom act
CCc1ccc(C(=O)c2cn(CC(=O)Nc3ccc(OC)c(OC)c3)c3ccc(C)cc3c2=O)cc1,-6%,.,11%,.,.,.
COc1cc(C2C(=O)N(C3CCCCC3)CC(=O)N2Cc2ccc(C)cc2)ccc1OC(C)C (stereo unspecified),-5%,.,.,.,.,.
COc1ccc(/C=C2\CCc3ccccc3C2=O)cc1CN1CCOCC1,7.6µM*,-1%,.,.,?,2%
Cc1cccc(NC(=S)NNC(=O)c2csc3c2CCCC3)c1,12µM*,?,?,2%,0%,?
COc1nc(C)nc2c1sc1nc3c(cc12)COC(C)(C)C3,13µM*,2µM*,14µM*,9%,8.2µM*,2.5µM*
Cc1ccc2nc3ccc(N4CCN(C)CC4)nn3c(=O)c2c1,6µM*,3.5µM*,.,-4%,?,1.6µM*
C/C(=N/NC(=O)c1ccccn1)c1ccco1,5.4µM*,0.5µM*,?,7.1µM*,17%,0.89µM*
O=C(CCl)Nc1cccc(Oc2cnccn2)c1,-7%,-9%,.,.,-14%,-15%
Cc1cc(C)cc(NC(=O)C(=O)NC(C)c2ccccc2)c1 (stereo unspecified),5%,.,-16%,.,.,.
Nc1nc2ccc(O)cc2s1,-1%,3%,1%,-2%,1%,-1%
Cc1ccc(C(=O)Nc2ccc(C(=O)O)cc2NC(=O)c2ccc(C)cc2)cc1,21µM*,22%,.,.,?,?
C/C(O)=C1\C(=O)[C@@H]2[C@H]3c4c[nH]c5cccc(c45)C[C@H]3C(C)(C)N2C1=O,.,.,-5%,.,.,.
COc1cccc(C2=NS(=O)(=O)N(C)C(C(=O)Nc3ccccc3SC)=C2)c1,-8%,.,.,.,.,.
Cc1nc2ccc(NC(=O)c3sccc3C)cc2s1,7.6µM*,2.2µM*,11µM*,-19%,?,1.8µM*
COc1ccccc1NC(=O)C(Cc1ccccc1)NS(=O)(=O)c1ccc2c(c1)c(=O)n(C)c(=O)n2C (stereo unspecified),-6%,.,-6%,.,.,.
O=C1CC(c2cc(-c3ccccc3)no2)C1,?,2.8µM*,.,.,?,?
CCOC(=O)N1CCC(NC(=O)c2cnn(-c3ccc(OC)cc3)c2C2CCN(C(=O)OC(C)(C)C)CC2)CC1,-1%,.,.,.,.,.
Cc1nc2ccc(S(=O)(=O)NC(CC(C)C)C(=O)NCc3ccc(Cl)cc3)cc2s1 (stereo unspecified),-2%,.,-9%,.,.,.
O=C(Nc1ccc(N2CCOCC2)c(Cl)c1)c1cccc(F)c1,4.3µM*,1.6µM*,10µM*,-4%,2.3µM*,1.1µM*
Clc1ccccc1OCc1nnc(-c2ccccc2Br)o1,12µM*,?,?,1%,?,3.5µM*
COc1ccc2nc(NC(=O)c3ccccc3[N+](=O)[O-])sc2c1,?,?,.,.,6%,27%
COc1ccc(CCNC(=O)Cc2c(C)c3cc4c(C(C)(C)C)coc4c(C)c3oc2=O)cc1OC,-9%,.,-1%,.,.,.
COC(=O)c1cc2oc(C)cc2n1Cc1c(C)cc(C)cc1C,6%,.,14%,.,.,.
CC(=O)CSc1nnc(Cc2ccc([N+](=O)[O-])cc2)o1,-1%,-6%,8%,2%,3%,-5%
O=C(Nc1ccc(Cl)cc1Cl)c1ccc(Br)o1,13µM*,?,.,.,?,2.2µM*
SMILES,FLuc modulator,Rab9 prom act,SMN2 splice up,KinaseGlo FLuc,ELG1 genotoxic,NPC1 prom act
CCOc1cccc2cc(-c3nc4ccc(C(=O)O)cc4[nH]3)c(=O)oc12,0.38µM*,?,.,.,.,?
COc1ccc(NS(=O)(=O)c2cc3[nH]c(=O)c(=O)[nH]c3cc2C)cc1Cl,-11%,.,.,.,.,.
COC(=O)Cc1[nH]n(-c2ccccc2)c(=O)c1C=Nc1ccc(C)cc1,9.5µM*,-3%,.,.,2%,0%
CCOc1ccc(C(=O)Nc2ccc3nn(-c4ccc(OC)c(Cl)c4)nc3c2)cc1,-6%,.,.,.,.,.
O=C(c1c(Cl)cccc1Cl)N1CCN(c2ccccn2)CC1,7%,-7%,?,-3%,-11%,-8%
COc1ccc(-c2ccc(-c3nnc(-c4cc(OC)ccc4OC)o3)cc2)cc1,0%,1%,-25%,-1%,16%,-4%
CSc1cccc(NC(N)=O)c1,-4%,-2%,.,.,-2%,-2%
CCOc1cccc(CC(=O)N2CCc3c([nH]c4ccccc34)C2c2ccccc2)c1OCC (stereo unspecified),1%,.,.,.,.,.
CCN(C(=O)Cn1nc(Cc2cccnc2)c2ccccc2c1=O)c1cc(C)ccc1C,-1%,.,-38%,.,.,.
Cc1cc(-c2csc(Nc3ccccn3)n2)ccc1F,1.7µM*,1.6µM*,.,.,?,1.4µM*
COc1ccc(-c2nnc(SCc3ccccc3F)o2)cc1OC,24µM*,?,18%,-5%,23%,29%
Cc1c(/N=C(\[O-])Nc2ccc(Br)cc2)sn[n+]1C,1.1µM*,0.1µM*,.,.,0.37µM*,0.28µM*
Cc1ccc(OCc2cc(C(=O)N3CCCCCCC3)no2)cc1C,?,?,.,.,22%,?
CCCCCCOc1ccc(/C=C/C(=O)N2CCOCC2)cc1OC,-3%,7%,.,.,1%,0%
O=C(N/N=C/c1cccc(O)c1)c1ccc(COc2ccc3c(c2)CCC3)o1,19µM*,?,-27%,-5%,?,?
CN(C)c1ccc(CNc2nc3ccccc3s2)cc1,0.24µM*,0.25µM*,.,.,0.46µM*,0.1µM*
CC(=O)N1CCc2c(sc3c2c(=O)n(-c2ccccc2)c(=O)n3Cc2cccc(C(F)(F)F)c2)C1,0%,.,21%,.,.,.
CSc1cccc(NC(=O)/C=C/c2cccc(Cl)c2)c1,8.5µM*,3.2µM*,14µM*,0%,18%,?
CCC(C)c1ccc(-c2cc(C(=O)OCC(=O)Nc3cc(C)on3)c3ccccc3n2)cc1 (stereo unspecified),2.7µM*,1.6µM*,22µM*,0%,1.8µM*,?
O=C(Nc1cccc(Cl)c1)Nc1cccc(C(=O)O)c1,0.48µM*,0.35µM*,.,.,-2%,0.32µM*
O=C(OCc1nc2ccccc2s1)c1cccc(N2C(=O)CCC2=O)c1,?,23%,-2%,-3%,7%,2%
CC(C)(C)OC(=O)N/N=C/c1c[nH]c2ccccc12,9.5µM*,25%,.,-11%,15%,22%
NC(=O)c1cc([N+](=O)[O-])ccc1NCc1cccc([N+](=O)[O-])c1,0%,-2%,.,.,7%,-2%
CCOc1ccc(NC(=O)c2ccc3[nH]c(C)c(C)c3c2)cc1,13µM*,.,.,.,.,.
COc1ccc(NCc2cc3ccc(OC)cc3n(CC(=O)Nc3cccc(OC)c3)c2=O)cc1,-6%,.,.,.,.,.
COc1ccc2c(OC)cc(-c3ccccc3)nc2c1,-22%,1%,-35%,2%,-1%,-6%

# Compound activity: PubChem BioAssay, National Center for Advancing Translational Sciences (NCATS)
